# Mito fusion yeast = mitochondrial division inhibition or fusion activation. Potency, µM (highest dose often 46.1 µM), for inactives: top-dose growth rescue (activation), actives largely listed as activators. 0.23% of 320,000 active. S. cerevisiae fusion-defective mutant growth rescue, CellTiterGlo 48 h; also: % of control where 0% means no effect; nearly all actives have a fitted effect of over 45% in size
#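 S. cerevisiae fusion-defective temperature-sensitive mutants (e.g. fzo1-1, mgm1-5) grown 48 h at 37C in YPEG (ethanol/glycerol non-fermentable) medium with 23 nl compound per well; growth rescue read as CellTiterGlo luminescence.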
# PLK1 PBD inh = PLK1 (human) polo-box domain binding inhibition; P53350; Plk1 PBD binding of FITC phosphopeptide, fluorescence polarization; Potency, µM, without a hit: max response, negative = inhibition, hits mostly inhibitors; 2.8% of 360,000 active; AID 720504; also: series mostly up to about 57 µM; % is scaled to controls: 0 for no effect and ±100 for the full control effect; nearly all actives have a fitted effect of over 65% in size
# GCN5L2 inh = blocks human GCN5L2 histone acetyltransferase. Q92830. GCN5L2 HAT assay, ThioGlo1 CoA-SH fluorescence. Potency, µM (titrated, usually from 58.9 µM), for inactives: at the highest dose activity change, negative = inhibition, hits mostly inhibitors. 0.21% of 390,000 active. AID 504327; also: % is scaled to controls: 0 for no effect and ±100 for the full control effect
#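 ThioGlo1-coupled HAT assay: 20nM GCN5L2, 70uM acetyl-CoA, 75uM H3(1-25) peptide, pH 7.5. Fluorescence read at 340/540nm at start and after 20 min at room temperature.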
# PKM2 act = activators of human pyruvate kinase M2; P14618; purified PKM2, Kinase-Glo ATP luminescence, activation; response scale: 0% is enzyme alone, no compound; Potency, µM (highest dose often 57.5 µM), for the others: at the highest dose activation, usual class: activators; 0.34% of 260,000 active; also: % is scaled to controls: 0 for no effect and ±100 for the full control effect; nearly all actives have a fitted effect of over 55% in size
# Target sequence (P14618 whole entry, looked up): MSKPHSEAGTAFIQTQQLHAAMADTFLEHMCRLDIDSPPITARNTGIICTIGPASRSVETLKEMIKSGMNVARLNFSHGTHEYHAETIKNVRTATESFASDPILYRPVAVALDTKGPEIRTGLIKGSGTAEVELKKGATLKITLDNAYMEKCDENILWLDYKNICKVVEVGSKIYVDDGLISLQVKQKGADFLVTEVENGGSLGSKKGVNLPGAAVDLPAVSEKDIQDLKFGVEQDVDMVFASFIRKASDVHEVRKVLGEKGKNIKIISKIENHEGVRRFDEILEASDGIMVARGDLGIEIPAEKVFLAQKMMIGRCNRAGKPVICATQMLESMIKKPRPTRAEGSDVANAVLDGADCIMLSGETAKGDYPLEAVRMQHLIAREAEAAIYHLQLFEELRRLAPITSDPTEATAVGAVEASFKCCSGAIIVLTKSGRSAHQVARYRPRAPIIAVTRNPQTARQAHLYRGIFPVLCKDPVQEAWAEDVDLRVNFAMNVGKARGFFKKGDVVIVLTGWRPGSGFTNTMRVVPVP
#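 Purified hPK-M2 (>95% pure) converted ADP (0.1 mM final) to ATP with 0.5 mM PEP in 50 mM imidazole pH7.2, KCl, MgCl2, Tween 20, BSA; 1 h at room temperature. ATP detected by Kinase-Glo luminescence.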
# VDR inh = vitamin D3 receptor (human) inhibition; VDR-SRC2-3 peptide fluorescence polarization, 2 h; Potency, µM, for the others: max response, negative = inhibition, usual class: inhibitors; 0.93% of 400,000 active; also: % is scaled to controls: 0 for no effect and ±100 for the full control effect
#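 Fluorescence polarization assay measuring small-molecule disruption of VDR binding to the coregulator peptide SRC2-3. Compounds were pin-transferred (23 nl) into the reagent mix and incubated 2 h at room temperature before reading.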
# GLS inhibitor = glutaminase GLS (human) inhibition | GLS enzymatic activity, qHTS titration | Potency, µM (titrated, usually from 45.5 µM), inactives show at the highest dose activity change, negative = inhibition, actives largely listed as inhibitors | O94925 | 0.21% of 410,000 active; also: % is scaled to controls: 0 for no effect and ±100 for the full control effect
#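 Compounds were pin-transferred onto hKGA, after which L-glutamine (1 mM solution) and a detection mix of glutamate oxidase, HRP and Amplex Red were added. Initial and 30 min RT fluorescence reads were collected.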
# Active calls of the source: *; ? = inconclusive; . = no result given; [ ] = dose if it differs, or a comment. This is a sample that favours compounds with a hit; in the whole collection about 3.4% have one here. Calls follow the shape of the dose curve; as a rule, active = well fitted curve in the direction sought with a large enough effect; inconclusive = small, poorly fitted or top-dose-only effect, or another doubt; inactive = no such curve, though single readings can be large; an effect the other way counts as inactive or inconclusive. Potency is read from the fitted curve at half-maximal effect.
SMILES,Mito fusion yeast,PLK1 PBD inh,GCN5L2 inh,PKM2 act,VDR inh,GLS inhibitor
COc1ccccc1NS(=O)(=O)c1cc(NC(=O)CCNC(C)=O)ccc1N1CCCCC1,-7%,-22%,-13%,.,-8%,8%
CCOc1cc(S(=O)(=O)NCc2cccs2)ccc1Cl,-1%,27µM*,-1%,1%,2%,22%
COc1cccc(NC(=S)N(CCN(C)C)C(C)c2ccco2)c1 (stereo unspecified),-7%,-5%,6%,2%,1%,22%
Cc1ccc(/C=C2\C(=N)N3N=C(CC(=O)N4CCOCC4)SC3=NC2=O)o1,0%,27µM*,-8%,.,-10%,5%
Cc1ccc(-n2c(N)c(C(N)=O)sc2=S)c(C)c1,2%,6.7µM*,-17%,-5%,89µM*,-12%
Cc1ccc(-n2nnnc2SCn2nnc3ccccc3c2=O)c(C)c1,8%,-9%,.,16µM*,6%,7%
Oc1ccc(-c2csc(-c3cccnc3)n2)c(O)c1,2%,-7%,-1%,-3%,0%,-5%
CC(C)(C)NC(=O)C1C(c2ccccc2)=Nc2ccccc2N1C(=O)c1ccc(C(F)(F)F)cc1 (stereo unspecified),.,-2%,.,.,.,.
COc1cc2c(N3CCN(C(=O)Nc4ccc(OC(C)C)cc4)CC3)ncnc2cc1OCCCN1CCCCC1,.,.,.,.,.,14%
Cc1cccnc1Nc1nc(-c2ccc(O)cc2O)cs1,7%,19µM*,-2%,-24%,-9%,42%
COC(=O)C1=C[C@@H](C(=O)OC)C2C3=C(C(=O)[C@@]2(C)NC(=O)c2ccccc2)[C@H](C)[C@@H]2C(=O)N(C)C(=O)[C@@H]2[C@@H]3C1 (stereo partly specified),.,.,.,.,-29%,.
Cc1cc(O)c2c(c1O)C(=O)[C@]13C(=C2O)C(=O)[C@@H]2[C@@H](O)[C@H]1[C@@H]1[C@H](O)[C@H]3C(=O)C3=C(O)c4c(O)cc(C)c(O)c4C(=O)[C@]312,.,30µM*,?,.,-8%,6.3µM*
O=C(Nc1ccc(N2CCCC2)cc1)C(Cl)c1ccccc1 (stereo unspecified),-4%,-29%,-9%,-7%,45µM*,-20%
COc1ccc(C(=S)N2CCC(C(N)=O)CC2)cc1Br,1%,19µM*,-23%,?,-7%,-1%
COc1cc(CC(=O)OCC(=O)Nc2ccc(S(=O)(=O)N3CCCC3)cc2)cc(OC)c1OC,0%,-16%,-6%,20µM*,21%,6%
C/C(=N\NC(=O)c1ccccc1)c1cc2cc([N+](=O)[O-])ccc2oc1=O,4%,24µM*,6%,1%,-3%,?
C=CCNC(=O)c1cc(-c2cccnc2)nc2ccccc12,8%,-4%,0%,.,25%,0%
Cc1ccc(S(=O)(=O)CCc2nc3ccccc3s2)cc1,0%,24µM*,3%,-5%,-1%,0%
C#CCCCCCCCCCCCc1ccco1,.,.,?,.,35µM*,.
CS(=O)(=O)Nc1cccc(-c2nc(NCc3cccnc3)c3ccccc3n2)c1,.,.,-3%,.,-3%,.
O=C(NNc1ccccc1)c1ccc(Cl)c(Cl)c1,.,-4%,.,.,?,9%
N#CC1=C(N)SC(N)=C(C#N)C1c1ccc(C(F)(F)F)cc1,0%,.,-14%,-12%,.,.
CNC(=S)N1CCC(NC(=O)C23CC4CC(CC(C4)C2)C3)CC1,-1%,8.4µM*,0%,0%,?,?
CO[C@@]1(NC(=O)CSC(F)F)C(=O)N2C(C(=O)O)=C(CSc3nnnn3CCO)CO[C@@H]21,.,.,.,.,.,1%
CC1(C(=O)Nc2ccc3[nH]ncc3c2)CCN1C(=O)Cc1ccc(-c2ccccc2)cc1 (stereo unspecified),.,-14%,.,.,.,3%
SMILES,Mito fusion yeast,PLK1 PBD inh,GCN5L2 inh,PKM2 act,VDR inh,GLS inhibitor
O=C(CSc1nnc(-c2ccc(O)cc2)o1)Nc1ccc2c(c1)OCCO2,0%,-11%,1%,-1%,-3%,-21%
CCOC(=O)N1CCN(C(=O)/C=C/c2ccc([N+](=O)[O-])cc2)CC1,1%,-14%,-1%,2%,-15%,0%
O=c1c2nccnc2[nH]c(=S)n1Cc1ccccc1Cl,2%,-8%,-8%,1%,-5%,10µM*
c1ccc(Cc2nnc3sc(-c4cccnc4)nn23)cc1,15%,30µM*,0%,-1%,-13%,-2%
N#CCCSc1ccccc1NC(=O)c1ccc(S(=O)(=O)N2CCCC2)cc1,1%,.,-7%,20µM*,.,.
O=C(NCCc1ccccc1)c1ccc(CSc2nc3ccncc3n2Cc2ccccc2)cc1,.,.,-7%,.,11%,-6%
CCOc1cc(/C=N/NC(=O)COc2ccc(Cl)cc2)ccc1OS(=O)(=O)c1ccccc1,13µM*,-5%,9%,-2%,-28%,12%
CCOc1nc(C#N)nc(N2CCOCC2)n1,.,.,.,.,-24%,.
CN(C)/C=N/C(=S)Nc1cc(Cl)cc(Cl)c1,-1%,-12%,7%,3%,-7%,0%
O=C1CCCC(=O)C1CS(=O)(=O)c1ccccc1,-1%,-16%,-2%,0%,40µM*,3%
Cc1ccc(CN2CCC(CNS(=O)(=O)c3ccc(-c4ccc(=O)[nH]n4)s3)CC2)cc1,3%,30µM*,-2%,.,?,18%
CCOc1cc(CN2CCN(S(=O)(=O)c3ccc(C)cc3)CC2)ccc1OC,.,.,-16%,.,-5%,-8%
COc1ccc(NS(=O)(=O)c2ccc(Br)cc2)cn1,18%,1%,-4%,-5%,8%,-5%
O=P(O)(O)OC(Cn1cncn1)(Cn1cncn1)c1ccc(F)cc1F,.,.,.,.,.,-3%
COCCNC(=O)/C(C#N)=C/c1ccc(OC(=O)c2cccs2)c(OC)c1,-17%,-15%,-5%,2%,71µM*,4%
COc1cc2c(cc1OC)CN(C(=O)c1cccc([N+](=O)[O-])c1)CC2,-4%,27µM*,2%,1%,79µM*,?
CC1=CCC2C(=O)N(c3ccc(C(=O)N4CCCCCC4)cc3)C(=O)C2C1 (stereo unspecified),-3%,17µM*,-7%[0.501 µM],-12%,-18%,22%
Cc1ccc(NS(=O)(=O)c2cc(N)ccc2Cl)c(C)c1,-3%,24µM*,0%,9%,-17%,14%
Cc1cccc(C)c1NC(=S)N(c1ccccc1)C(C)C,-9%,30µM*,24%,5%,7%,14%
